Assay results from PubChem BioAssay (NCATS).
Where “and” joins values, the source holds several entries; their conditions need not be identical. Identical values can stand only once. Records with an inconclusive call do not appear. Unmarked numbers belong to inactive results. Calls of active or inactive are those of the source. The call rests on the fitted dose curve; in most records, active means well fitted curve in the direction sought with a large enough effect; inconclusive means small, poorly fitted or top-dose-only effect, or another doubt; inactive means no such curve, though single readings can be large; an effect the other way counts as inactive or inconclusive.

Experiments:
[1] = Viability qHTS for spleen associated tyrosine kinase inhibitor (SYKi) naive MV4-11 cells (AID 1963823); conditions: MV4-11 AML viability, CellTiter-Glo luminescence, 72 h; series mostly up to 45 µM; further: nearly all actives have a fitted effect of over 40% in size
In short: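 SYK inhibitor-naive MV4-11 cells, 500 per well, exposed to compounds for 72 hr at 37 C, 5% CO2. Viability read as CellTiter-Glo luminescence after 10 min at room temperature.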

[2] = Viability qHTS for spleen associated tyrosine kinase inhibitor (SYKi) drug resistant MV4-11 cells (AID 1963824); conditions: SYKi-resistant MV4-11 viability, CellTiter-Glo, 72 h; series mostly up to 45 µM; further: nearly all actives have a fitted effect of over 35% in size
In short: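 SYK-inhibitor-resistant MV4-11 AML cells were seeded at 500 per well onto compound and cultured 72 hours (37 °C, 5% CO2). CellTiter-Glo was then added, and after 10 min at room temperature, luminescence gave viability.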

[3] = Quantitative highthroughput screen to assess conditional lethalithy of P12 Ichikawa cells grown in RPMI1640 with dialyzed fetal bovine serum (RPMI+ds) (AID 1963880); conditions: ATP luminescence, 48 h; Potency: P12-Ichikawa viability; series mostly up to 45.8 µM; further: nearly all actives have a fitted effect of over 35% in size
In short: (§1)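 Each medium arm—HPLM with 10% dialyzed FBS, or RPMI1640 with 5 mM glucose and 10% untreated or dialyzed FBS—was screened against an 11-point, 3-fold compound titration for 48 h at 37 °C, with CellTiter-Glo luminescence as endpoint.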

[4] = Quantitative highthroughput screen to assess conditional lethalithy of P12 Ichikawa cells grown in RPMI1640 with untreated serum (RPMI+s) (AID 1963881); conditions: ATP luminescence, 48 h; Potency: viability; series mostly up to 45.8 µM; further: nearly all actives have a fitted effect of over 35% in size;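 on Viability: 100% = DMSO wells and 0% = empty wells without cells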
In short: as §1

[5] = Cellular viability qHTS for adrenocortical cancer (ACC) cell line SW-13 (AID 1963989); conditions: SW-13 ACC cells viability, CellTiter-Glo, 48 h; activity (max response): active compounds read low; further: nearly all actives have a fitted effect of over 65% in size;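 on activity (max response): cells grown in serum-free medium with ITS supplement; on the % scale 0 is the no-effect control and ±100 the full control effect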
In short: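 Viability was read as CellTiter-Glo luminescence after 48 h compound treatment (up to 46 uM final) of SW-13 cells grown serum-free; titration curves were fit with a four-parameter logistic model to give IC50 and efficacy.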

[6] = Cellular viability qHTS for adrenocortical cancer (ACC) cell line NCI-H295R (AID 1963990); conditions: CellTiter-Glo ATP luminescence, 48 h; series mostly up to 46.1 µM; further: nearly all actives have a fitted effect of over 60% in size
In short: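 CellTiter-Glo ATP luminescence, read 48 h after compound addition, measured viability of NCI-H295R adrenocortical cells grown serum-free with ITS. Final concentrations spanned up to 46 uM. Data normalized to DMSO and doxorubicin, fitted for IC50 and maximal response.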

[7] = Quantitative highthroughput screen to assess conditional lethalithy of SEM cells grown in RPMI1640 with dialyzed fetal bovine serum (RPMI+ds) (AID 1963884); conditions: SEM B-ALL cells, RPMI+dialyzed FBS, CellTiter-Glo viability, 48 h; series mostly up to 45.8 µM; further: nearly all actives have a fitted effect of over 35% in size;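 on Viability: 100% = DMSO control wells and 0% = empty wells without cells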
In short: as §1

[8] = Quantitative highthroughput screen to assess conditional lethalithy of SEM cells grown in RPMI1640 with unreated serum (RPMI+s) (AID 1963883); conditions: SEM B-ALL cells, CellTiter-Glo viability, 48 h; series mostly up to 45.8 µM; further: nearly all actives have a fitted effect of over 35% in size;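 on Viability: 100% = DMSO wells and 0% = empty wells without cells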
In short: as §1

[9] = Quantitative highthroughput screen to assess conditional lethalithy of P12 Ichikawa cells grown in Human Plasma-Like Medium with dialyzed fetal bovine serum (HPLM+ds) (AID 1963879); conditions: ATP luminescence, 48 h; Potency: viability; series mostly up to 45.8 µM; further: nearly all actives have a fitted effect of over 35% in size
In short: as §1
Potency means the concentration at half of the fitted maximal effect.

COc1ccc(C(=O)c2c(C)n(CCN3CCOCC3)c3cc(I)ccc23)cc1
Potency [1]: 13.2 µM (active)
Potency [2]: 10.5 µM (active)
Potency [3]: 8.33 µM (active)
Potency [4]: 4.18 µM (active)
Potency [5]: 31.6 µM (active)
Potency [6]: 20 µM (active)

CN[C@@H]1Cc2cccc3[nH]c(=O)n(c23)C1
Potency [1]: inactive
Potency [2]: inactive
Potency [4]: inactive
Potency [7]: inactive
activity (max response) [5]: -9.99%
Potency [6]: inactive

CCNc1nc(Cl)nc(NCC)n1
Potency [1]: inactive
Potency [2]: inactive
activity (max response) [5]: -2.51%

COc1cc(CC(C)N)c(OC)cc1Br (centres undefined)
Potency [1]: 12.7 µM (active)
Potency [2]: 11.3 µM (active)
activity (max response) [5]: -4.97%

CCC(OC(C)=O)C(CC(C)NC)(c1ccccc1)c1ccccc1 (centres undefined)
Potency [1]: 43.7 µM (active)
Potency [2]: 31 µM (active)
Potency [5]: 28.2 µM (active)

Cc1cccc(C)c1NC(=O)CN1CCCC1=O
Potency [1]: inactive
Potency [2]: inactive
Potency [4]: inactive
Potency [8]: inactive
Potency [7]: inactive
activity (max response) [5]: -5.06% and 4.95%
Potency [6]: inactive

CC1(C)C(=O)N(c2ccc(C#N)c(C(F)(F)F)c2)C(=S)N1Cc1ccc(-c2cn[nH]n2)cc1
Potency [1]: 16.6 µM (active)
Potency [2]: 14.8 µM (active)
Potency [5]: 25.1 µM (active)

N[C@@H](Cc1ccc(N(CCCl)CCCl)cc1)C(=O)O
Potency [1]: 10.6 µM (active) and 833 nM (active)
Potency [2]: 7.5 µM (active) and 742 nM (active)
Potency [9]: 10.5 µM (active)
Potency [8]: 2.64 µM (active)
activity (max response) [5]: -19.4%
Potency [6]: 28.2 µM (active)

O=P1(NCCCl)OCCCN1CCCl (centres undefined)
Potency [1]: inactive
Potency [2]: inactive
Potency [4]: inactive
Potency [8]: 14.8 µM (active)
Potency [7]: 20.9 µM (active)
activity (max response) [5]: 17.4% and 1.23%
Potency [6]: inactive
